Results taken from PubChem BioAssay (NCATS).
Records with an inconclusive call do not appear. Active and inactive are the calls of the source. Unless noted, the call rests on the fitted dose curve; in most records, active means well fitted curve in the direction sought with a large enough effect; inconclusive means small, poorly fitted or top-dose-only effect, or another doubt; inactive means no such curve, though single readings can be large; an effect the other way counts as inactive or inconclusive.

Tests used:
[1] = molecular target: Lysosomal acid glucosylceramidase (Homo sapiens) (UniProt P04062); test: Glucocerebrosidase-p2 (AID 348; in the data active means potency below about 10 µM; further: potency means the concentration at half of the fitted maximal effect); settings: purified GBA, blue fluorogenic substrate, 40 min
Chain of Lysosomal acid glucosylceramidase (Homo sapiens) (P04062 whole entry, looked up): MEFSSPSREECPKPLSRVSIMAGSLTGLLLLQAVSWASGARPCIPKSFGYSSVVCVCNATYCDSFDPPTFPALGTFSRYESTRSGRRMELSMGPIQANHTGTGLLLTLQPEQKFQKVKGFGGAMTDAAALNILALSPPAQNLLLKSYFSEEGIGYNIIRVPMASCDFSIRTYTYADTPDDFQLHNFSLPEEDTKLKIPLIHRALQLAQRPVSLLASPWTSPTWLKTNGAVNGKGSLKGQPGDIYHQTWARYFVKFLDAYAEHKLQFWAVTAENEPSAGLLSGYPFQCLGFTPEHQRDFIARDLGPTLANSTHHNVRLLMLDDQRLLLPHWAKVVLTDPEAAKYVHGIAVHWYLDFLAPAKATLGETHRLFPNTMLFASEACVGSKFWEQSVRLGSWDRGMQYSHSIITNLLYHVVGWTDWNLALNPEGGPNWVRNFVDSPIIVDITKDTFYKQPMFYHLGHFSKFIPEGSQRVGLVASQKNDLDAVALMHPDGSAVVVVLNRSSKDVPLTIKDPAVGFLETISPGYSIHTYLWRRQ
Outline: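 Normal human glucocerebrosidase (0.2 nM) with blue fluorogenic substrate (80 uM final) in citrate/phosphate pH 5.9 with 10mM sodium taurocholate, 0.01% tween-20; 40 min RT, NaOH/glycine stop; fluorescence Ex 365/Em 440; AC50 from a titration from 0.6 nM upwards.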

[2] = AP1 Signaling Pathway (AID 357; active means well fitted curve in either direction with a large enough effect, not every such curve was filed as active;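 further: ME-180 reporter cells stimulated with EGF at its EC50 level; on the % scale 0 is the no-effect control and ±100 the full control effect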); settings: ME-180 AP-1-bla reporter, EGF-induced, beta-lactamase ratio, 5 h; at 7.69 µM (top of the series) unless noted
Outline: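 AP-1-bla ME-180 cells, Opti-MEM + 0.5% dialyzed FBS, plated overnight 37 °C. Cpd titration + EC50 EGF, 5 h 37 °C. CCF4 2.5 h RT; ex 405, em 460/530 ratio → %activity, AC50.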

[3] = molecular target: Cytochrome P450 1A2 (Homo sapiens) (UniProt P05177); test: p450-cyp1a2 (AID 410; calls by dose curve; further: potency means the concentration at half of the fitted maximal effect); settings: recombinant CYP1A2, luciferin-ME demethylation, luminescence; series mostly up to 57 µM
Chain of Cytochrome P450 1A2 (Homo sapiens) (P05177 whole entry, looked up): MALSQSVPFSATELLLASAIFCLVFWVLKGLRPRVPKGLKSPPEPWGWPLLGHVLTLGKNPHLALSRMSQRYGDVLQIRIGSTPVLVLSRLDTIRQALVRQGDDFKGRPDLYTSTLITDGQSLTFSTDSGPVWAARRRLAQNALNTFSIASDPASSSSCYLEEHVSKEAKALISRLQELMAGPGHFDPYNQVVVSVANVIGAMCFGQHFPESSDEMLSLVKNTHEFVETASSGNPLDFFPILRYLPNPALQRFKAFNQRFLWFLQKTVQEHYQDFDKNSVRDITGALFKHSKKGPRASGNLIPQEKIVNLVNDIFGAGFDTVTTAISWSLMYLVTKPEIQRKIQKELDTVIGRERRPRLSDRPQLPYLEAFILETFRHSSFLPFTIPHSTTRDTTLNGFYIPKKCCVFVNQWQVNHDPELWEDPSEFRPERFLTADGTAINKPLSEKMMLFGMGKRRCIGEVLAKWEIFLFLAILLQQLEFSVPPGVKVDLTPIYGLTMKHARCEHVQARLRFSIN
Outline: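 Read-out is luminescence from luciferin produced by CYP1A2 demethylation of Luciferin-ME (100uM, at Km). Detection reagent stopped the 60 min NADPH-dependent reaction; signals were normalized to 57 uM furafylline.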

[4] = NFAT Signaling Pathway (AID 444; active means well fitted curve in either direction with a large enough effect, not every such curve was filed as active;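 further: carbachol stimulus at about its EC50 of 1 µM final; on the % scale 0 is the no-effect control and ±100 the full control effect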); settings: Jurkat NFAT-bla M1, carbachol, beta-lactamase ratio, 5 h; at 7.69 µM (top of the series) unless noted
Outline: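 Jurkat cells carrying an NFAT-driven β-lactamase reporter and co-transfected muscarinic M1 receptor were treated with compound plus carbachol (1 uM final, an EC50 level) for 5 h at 37 °C. CCF4 loading followed for 1 h at RT; 460/530 nm ratio gave %activity.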

[5] = Stat Signaling Pathway (AID 446; active means well fitted curve in either direction with a large enough effect, not every such curve was filed as active;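 further: ME-180 cervical cancer cells given 40 pM IL-6 alongside compound; SIE-controlled beta-lactamase reporter measured as 460/530 nm FRET emission ratio; on the % scale 0 is the no-effect control and ±100 the full control effect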); settings: ME-180 (cervical carcinoma) SIE beta-lactamase reporter, IL-6 stimulated, 5 h; series mostly up to 7.69 µM
Outline: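 Compound effects on IL-6-induced STAT reporter activity were measured in ME-180 cells. After overnight culture, cells were co-treated with 40 pM IL-6 for 5 hrs before beta-lactamase substrate loading at room temperature.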

[6] = molecular target: Glucocorticoid receptor (Homo sapiens) (UniProt P04150); test: GR-GFP Redistribution (AID 450;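 active means compounds whose dose series gives a full or clear partial fitted curve of increased nuclear translocation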; further: potency means the concentration at half of the fitted maximal effect); settings: U2OS GR-GFP nuclear translocation, laser cytometry, 2 h
Chain of Glucocorticoid receptor (Homo sapiens) (P04150 whole entry, looked up, the tested form may be a part): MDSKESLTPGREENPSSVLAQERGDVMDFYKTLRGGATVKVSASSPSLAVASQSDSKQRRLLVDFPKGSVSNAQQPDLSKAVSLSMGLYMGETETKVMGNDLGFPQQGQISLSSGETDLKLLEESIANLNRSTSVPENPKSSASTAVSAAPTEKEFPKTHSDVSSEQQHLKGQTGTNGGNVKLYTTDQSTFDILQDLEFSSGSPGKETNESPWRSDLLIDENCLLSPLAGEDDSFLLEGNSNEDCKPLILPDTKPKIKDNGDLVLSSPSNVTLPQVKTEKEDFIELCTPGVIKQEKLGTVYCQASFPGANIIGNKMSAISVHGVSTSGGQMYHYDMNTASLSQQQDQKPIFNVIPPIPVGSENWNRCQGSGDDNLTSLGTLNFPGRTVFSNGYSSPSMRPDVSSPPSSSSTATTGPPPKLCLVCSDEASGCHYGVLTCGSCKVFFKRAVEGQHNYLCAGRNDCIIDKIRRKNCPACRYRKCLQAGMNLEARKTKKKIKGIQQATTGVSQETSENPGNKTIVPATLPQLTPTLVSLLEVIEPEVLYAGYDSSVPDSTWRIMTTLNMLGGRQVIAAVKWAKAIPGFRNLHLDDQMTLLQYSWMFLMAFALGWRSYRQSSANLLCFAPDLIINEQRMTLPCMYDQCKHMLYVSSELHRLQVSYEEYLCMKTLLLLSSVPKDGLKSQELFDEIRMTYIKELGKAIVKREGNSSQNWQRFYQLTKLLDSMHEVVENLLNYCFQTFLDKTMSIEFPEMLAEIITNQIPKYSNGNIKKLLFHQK

[7] = molecular target: Glucocorticoid receptor (Homo sapiens) (UniProt P04150); test: GR-EFC Redistribution (AID 451; calls by dose curve; further: potency means the concentration at half of the fitted maximal effect); settings: CHO-K1 GR-EFC translocation, beta-gal luminescence, 2 h
Outline: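 CHO-K1 cells stably expressing nuclear-localized β-gal enzyme acceptor and GR fused C-terminally to the enzyme donor fragment; ligand-driven nuclear translocation restores β-gal by complementation. Compounds titrated up to 46 uM final, 2 h at 37 °C; luminescence read.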

[8] = molecular target: Mitogen-activated protein kinase 10 (Mus musculus) (UniProt Q61831); test: JNK3 AlphaScreen Assay (AID 530; active means well fitted curve in either direction with a large enough effect, not every such curve was filed as active;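 further: kinase came from lysate of stimulated human HepG2 cells; signal reports phosphorylation of biotinylated GST-cJun 1-79 at Ser73 with 10 µM ATP; on the % scale 0 is the no-effect control and ±100 the full control effect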); settings: JNK3 lysate, c-Jun phosphorylation; series mostly up to 57.1 µM
Outline: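 Biotinylated GST-cJun(1-79) served as substrate for JNK3 in HepG2 lysates stimulated with IL-1beta and TNF-alpha. ATP was 10 uM final, pH 7.6. Ser73 phosphorylation was quantified by AlphaScreen (680 nm excitation).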

[9] = molecular target: Dual specificity protein kinase CLK4 (Homo sapiens) (UniProt Q9HAZ1); test: qHTS Assay for Inhibitors of CDC-like Kinase 4 (Kinase-Glo Assay) (AID 1770); settings: recombinant Clk4, Kinase-Glo ATP depletion luminescence; series mostly up to 66.7 µM; further: nearly all actives have a fitted effect of over 65% in size; further: potency means the concentration at half of the fitted maximal effect
Chain of Dual specificity protein kinase CLK4 (Homo sapiens) (Q9HAZ1 whole entry, looked up): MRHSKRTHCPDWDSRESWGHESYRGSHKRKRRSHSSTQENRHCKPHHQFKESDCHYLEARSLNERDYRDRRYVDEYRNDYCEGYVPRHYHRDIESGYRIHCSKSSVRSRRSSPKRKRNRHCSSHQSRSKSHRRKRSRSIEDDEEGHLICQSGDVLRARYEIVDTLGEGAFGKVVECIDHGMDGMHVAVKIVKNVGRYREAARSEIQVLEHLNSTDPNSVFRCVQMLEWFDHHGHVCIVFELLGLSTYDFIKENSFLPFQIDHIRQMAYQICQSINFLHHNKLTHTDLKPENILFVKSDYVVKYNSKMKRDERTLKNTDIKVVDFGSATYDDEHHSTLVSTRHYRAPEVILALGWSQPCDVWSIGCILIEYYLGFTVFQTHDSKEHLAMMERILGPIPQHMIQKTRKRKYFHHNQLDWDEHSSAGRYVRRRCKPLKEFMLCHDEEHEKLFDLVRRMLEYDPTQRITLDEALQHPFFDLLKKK
Outline: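 Inhibition was judged from remaining ATP, measured by Ultra-Glo luciferase bioluminescence after Clk4 (25 nM) had acted on RS peptide at 1 uM ATP for 4.5 hours, room temperature.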

[10] = molecular target: Dual specificity protein kinase CLK4 (Homo sapiens) (UniProt Q9HAZ1); test: qHTS Assay for Inhibitors of CDC-like Kinase 4 (ADP-Glo Assay) (AID 1771); settings: recombinant CLK4, ADP-Glo luminescence; series mostly up to 80 µM; further: nearly all actives have a fitted effect of over 70% in size; further: potency means the concentration at half of the fitted maximal effect
Outline: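 In this ADP-Glo format, 1 uM ATP and 100 uM RS peptide served as substrates for 25 nM Clk4 in Mg2+/EGTA/DTT/Triton buffer; reactions ran 1 hr at room temperature before luminescent ADP quantification.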

[11] = molecular target: Dual specificity protein kinase CLK4 (Homo sapiens) (UniProt Q9HAZ1); test: qHTS Assay for Inhibitors of CDC-like Kinase 4 (ADP-FP Assay) (AID 1795); settings: Transcreener ADP fluorescence polarization; series mostly up to 50 µM; further: nearly all actives have a fitted effect of over 60% in size; further: potency means the concentration at half of the fitted maximal effect
Outline: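 Inhibition of ADP formation by 6.25 nM Clk4 is measured using 1 uM ATP and 100 uM RS repeat peptide over one hour. Produced ADP displaces a fluorescent tracer from antibody, lowering polarization.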

[12] = molecular target: Ubiquitin carboxyl-terminal hydrolase 1 (Homo sapiens) (UniProt O94782); test: Inhibitors of USP1/UAF1: Pilot qHTS (AID 504865); settings: purified USP1/UAF1, Ub-rhodamine cleavage fluorescence; series mostly up to 54.9 µM; further: nearly all actives have a fitted effect of over 35% in size; further: potency means the concentration at half of the fitted maximal effect
Chain of Ubiquitin carboxyl-terminal hydrolase 1 (Homo sapiens) (O94782 whole entry, looked up): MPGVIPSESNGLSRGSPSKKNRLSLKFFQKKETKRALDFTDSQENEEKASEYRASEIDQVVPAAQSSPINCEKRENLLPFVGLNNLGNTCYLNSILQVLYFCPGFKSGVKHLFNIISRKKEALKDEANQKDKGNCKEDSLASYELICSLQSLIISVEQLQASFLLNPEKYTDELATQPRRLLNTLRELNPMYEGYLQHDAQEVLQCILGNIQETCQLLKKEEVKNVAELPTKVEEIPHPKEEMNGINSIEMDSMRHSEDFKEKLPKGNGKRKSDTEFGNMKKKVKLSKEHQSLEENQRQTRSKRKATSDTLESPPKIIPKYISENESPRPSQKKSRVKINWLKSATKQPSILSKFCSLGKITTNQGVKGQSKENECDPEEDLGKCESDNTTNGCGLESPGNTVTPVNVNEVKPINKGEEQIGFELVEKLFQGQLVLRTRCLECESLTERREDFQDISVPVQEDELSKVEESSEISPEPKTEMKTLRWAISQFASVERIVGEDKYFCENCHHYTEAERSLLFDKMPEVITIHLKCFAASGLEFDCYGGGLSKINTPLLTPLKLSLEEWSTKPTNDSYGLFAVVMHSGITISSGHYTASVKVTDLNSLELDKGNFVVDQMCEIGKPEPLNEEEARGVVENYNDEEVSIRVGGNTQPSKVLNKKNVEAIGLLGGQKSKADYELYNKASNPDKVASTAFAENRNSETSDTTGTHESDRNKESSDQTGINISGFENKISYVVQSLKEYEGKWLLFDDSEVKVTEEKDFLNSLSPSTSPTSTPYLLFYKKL
Outline: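 Kinetic fluorescence assay: 1nM USP1/UAF1, 15 min compound preincubation, then 150nM Ub-Rho; 480/540 nm.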

[13] = molecular target: 3',5'-cyclic-AMP phosphodiesterase 4B (Homo sapiens) (UniProt Q07343); test: qHTS Assay for Inhibitors of PDE-IV (AID 607; active means well fitted activation curve with a large enough effect in the main read-out, with a control signal flat, not every such curve was filed as active; further: % of control where 0% means no effect); settings: HEK293 ACTOne CNG channel cells, membrane potential fluorescence; series mostly up to 22.9 µM
Chain of 3',5'-cyclic-AMP phosphodiesterase 4B (Homo sapiens) (Q07343 whole entry, looked up): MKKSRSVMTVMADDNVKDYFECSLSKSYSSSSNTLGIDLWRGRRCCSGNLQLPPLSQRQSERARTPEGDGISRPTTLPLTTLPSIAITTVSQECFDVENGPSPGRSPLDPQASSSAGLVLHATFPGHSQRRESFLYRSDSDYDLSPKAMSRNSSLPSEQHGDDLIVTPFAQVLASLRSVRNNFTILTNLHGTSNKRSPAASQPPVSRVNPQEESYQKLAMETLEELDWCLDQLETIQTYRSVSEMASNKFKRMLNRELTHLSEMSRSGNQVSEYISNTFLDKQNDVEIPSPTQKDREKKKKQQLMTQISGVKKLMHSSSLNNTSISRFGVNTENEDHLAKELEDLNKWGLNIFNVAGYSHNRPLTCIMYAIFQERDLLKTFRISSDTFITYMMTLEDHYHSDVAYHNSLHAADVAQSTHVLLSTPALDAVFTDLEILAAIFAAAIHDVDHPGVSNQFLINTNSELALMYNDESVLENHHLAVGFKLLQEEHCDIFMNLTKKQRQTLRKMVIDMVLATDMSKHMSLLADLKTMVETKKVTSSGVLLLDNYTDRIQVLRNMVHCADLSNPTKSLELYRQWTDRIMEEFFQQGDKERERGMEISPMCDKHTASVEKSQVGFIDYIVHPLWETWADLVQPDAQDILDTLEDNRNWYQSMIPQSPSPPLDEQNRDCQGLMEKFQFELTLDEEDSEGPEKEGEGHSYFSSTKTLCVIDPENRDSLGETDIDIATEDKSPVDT
Outline: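 ACTOne HEK293 cells carry a modified cAMP-gated CNG channel and express endogenous PDE4; plated 1000 cells/well, compounds up to 22.9 uM final. Membrane-potential dye fluorescence (ex 535/em 590) was read; parental cells received 10 uM forskolin + 100 uM RO 20-1724.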

[14] = molecular target: Cytochrome P450 3A4 (Homo sapiens) (UniProt P08684); test: qHTS Assay for Activators of Cytochrome P450 3A4 (AID 885); settings: recombinant CYP3A4, Luciferin-PPXE luminescence, 60 min; series mostly up to 57.1 µM; further: nearly all actives have a fitted effect of over 65% in size
Chain of Cytochrome P450 3A4 (Homo sapiens) (P08684 whole entry, looked up): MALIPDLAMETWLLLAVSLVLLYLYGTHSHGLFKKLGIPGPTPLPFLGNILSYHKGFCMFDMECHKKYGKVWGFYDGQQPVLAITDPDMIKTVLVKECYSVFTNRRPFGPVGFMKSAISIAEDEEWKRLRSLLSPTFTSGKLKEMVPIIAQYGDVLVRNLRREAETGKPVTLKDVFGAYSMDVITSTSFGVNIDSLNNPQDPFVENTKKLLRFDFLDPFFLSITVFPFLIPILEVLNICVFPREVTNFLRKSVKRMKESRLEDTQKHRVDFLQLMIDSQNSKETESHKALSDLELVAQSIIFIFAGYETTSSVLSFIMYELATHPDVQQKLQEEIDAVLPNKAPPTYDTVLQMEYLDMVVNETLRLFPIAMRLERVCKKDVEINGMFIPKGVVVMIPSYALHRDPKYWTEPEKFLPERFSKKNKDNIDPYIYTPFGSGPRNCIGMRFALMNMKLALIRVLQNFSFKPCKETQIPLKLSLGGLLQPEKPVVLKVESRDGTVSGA
Outline: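 CYP3A4 activity: Luciferin-PPXE O-dealkylation, 25uM substrate, 200mM KPO4, RT throughout. Read-out is luciferase luminescence; higher values reflect activation.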

[15] = NCATS anti-infectives library activity on the primary C. elegans qHTS viability assay (AID 1745855; calls by dose curve); settings: C. elegans worm area imaging, day 7; series mostly up to 41.8 µM
Outline: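 Titration-based screen in worms: eggs hatched overnight in M9, L1 larvae fed TOP10 capsules in S medium with compound, incubated 21 °C for 7 days; fluorescent objects gated by size and intensity at days 0, 3 and 7.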

[16] = molecular target: Cytochrome P450 2C19 (Homo sapiens) (UniProt P33261); test: qHTS Assay for Inhibitors and Substrates of Cytochrome P450 2C19 (AID 899); settings: recombinant CYP2C19, luciferin-H EGE luminescence; series mostly up to 57.1 µM; further: potency means the concentration at half of the fitted maximal effect; nearly all actives have a fitted effect of over 60% in size
Chain of Cytochrome P450 2C19 (Homo sapiens) (P33261 whole entry, looked up): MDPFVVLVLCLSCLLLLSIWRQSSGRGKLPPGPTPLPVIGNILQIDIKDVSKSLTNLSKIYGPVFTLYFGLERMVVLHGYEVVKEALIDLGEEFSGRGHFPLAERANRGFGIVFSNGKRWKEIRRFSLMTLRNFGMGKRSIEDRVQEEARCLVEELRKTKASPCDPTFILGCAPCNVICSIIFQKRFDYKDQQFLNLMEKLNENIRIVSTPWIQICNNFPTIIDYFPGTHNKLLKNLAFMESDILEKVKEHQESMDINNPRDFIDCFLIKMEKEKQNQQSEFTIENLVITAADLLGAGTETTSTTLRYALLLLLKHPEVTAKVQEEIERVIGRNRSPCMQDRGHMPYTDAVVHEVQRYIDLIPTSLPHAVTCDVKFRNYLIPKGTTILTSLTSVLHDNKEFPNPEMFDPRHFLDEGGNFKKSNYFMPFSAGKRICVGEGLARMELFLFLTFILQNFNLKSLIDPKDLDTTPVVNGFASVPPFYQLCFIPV
Outline: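 Human CYP2C19 (5nM) with Luciferin-H EGE at 10uM (its KM) in 50mM KPO4 was preincubated with compound for 10 min at 37C. NADPH regeneration started a 60 min 37C reaction. Luciferin was read by luminescence, normalized to 57uM ketoconazole.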

[17] = molecular target: Cytochrome P450 3A4 (Homo sapiens) (UniProt P08684); test: qHTS Assay for Inhibitors and Substrates of Cytochrome P450 3A4 (AID 884); settings: recombinant CYP3A4, Luciferin-PPXE luminescence; series mostly up to 57.1 µM; further: potency means the concentration at half of the fitted maximal effect; nearly all actives have a fitted effect of over 50% in size
Outline: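 Luminescent readout of luciferin produced by CYP3A4 (20 nM) dealkylation of Luciferin-PPXE, 25 uM (its KM). NADPH-driven reaction ran 60 min at RT after 10 min compound preincubation; data scaled to 57 uM ketoconazole as 100% inhibition.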

[18] = molecular target: Cytochrome P450 2D6 (Homo sapiens) (UniProt P10635); test: qHTS Assay for Inhibitors and Substrates of Cytochrome P450 2D6 (AID 891); settings: recombinant CYP2D6, luciferin-ME EGE luminescence; series mostly up to 57.1 µM; further: potency means the concentration at half of the fitted maximal effect; nearly all actives have a fitted effect of over 60% in size
Outline: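 Luminescent read-out of luciferin formed by 5 nM human CYP2D6 demethylating 30 uM Luciferin-ME EGE (Km level) over 60 min at room temperature after NADPH regeneration addition. Data normalized to full inhibition by 1.43 uM quinidine.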

COc1ccc(Oc2ncc3nc(-c4cccc(C#N)c4)c(=O)n(CCC#N)c3n2)cc1
active: Potency [3] 25.1 µM
inactive: Potency [1] > 11.4 µM | activity change, negative = inhibition [2] -20.3% | activity change, negative = inhibition [4] 14.2% | outcome [5] | Potency [6] > 9.22 µM | Potency [7] > 46 µM | Potency [8] | Potency [9] | Potency [10] | Potency [11] | Potency [12]

COc1ncc2nc(CCc3ccccc3)c(=O)n(-c3ccccc3)c2n1
active: Potency [3] 12.6 µM
inactive: Potency [1] > 11.4 µM | activity change, negative = inhibition [2] -22.4% | activity change, negative = inhibition [4] -14.3% | outcome [5] | Potency [6] > 9.22 µM | Potency [7] > 46 µM | Potency [8] | Potency [13] | Potency [9] | Potency [10] | Potency [11] | Potency [12]

O=c1c(-c2cccc(F)c2)nc2cncnc2n1Cc1ccc(F)cc1
inactive: Potency [1] > 11.4 µM | activity change, negative = inhibition [2] -9.74% | activity change, negative = inhibition [4] -4.79% | outcome [5] | Potency [6] > 9.22 µM | Potency [7] > 46 µM | Potency [8] | Potency [13] | Potency [9] | Potency [10] | Potency [11] | Potency [12]

O=C(O)c1cc(O)c2c(c1)[C@H]([C@H]1c3cc(C(=O)O)cc(O)c3C(=O)c3c(O[C@@H]4OC(CO)C(O)C(O)C4O)cccc31)c1cccc(O[C@@H]3OC(CO)C(O)C(O)C3O)c1C2=O (stereo partly specified)
active: Potency [12] 10 µM
inactive: outcome [14]

CC(C)CN(C[C@@H](O)[C@H](Cc1ccccc1)NC(=O)[C@@H](NC(=O)CNCc1cccc(F)c1)C(C)(C)C)S(=O)(=O)c1cccc(N)c1
inactive: Potency [15]

CCNc1ncc2nc(CCc3ccccc3)c(=O)n(Cc3cccc(OC)c3)c2n1
active: Potency [3] 12.6 µM | Potency [16] 6.31 µM
inactive: Potency [1] > 11.4 µM | activity change, negative = inhibition [2] 16.5% | activity change, negative = inhibition [4] -6.29% | outcome [5] | Potency [6] > 9.22 µM | Potency [7] > 46 µM | Potency [8] | outcome [14] | Potency [9] | Potency [10] | Potency [11] | Potency [12]

COc1ccccc1CNc1ncncc1-c1ccccc1Cl
active: Potency [3] 10 µM | Potency [17] 0.199 µM | Potency [18] 2 µM | Potency [16] 1.26 µM
inactive: Potency [1] > 11.4 µM | activity change, negative = inhibition [2] -2.69% | activity change, negative = inhibition [4] -21.7% | outcome [5] | Potency [7] > 46 µM | Potency [8] | Potency [13] | outcome [14] | Potency [9] | Potency [10] | Potency [11] | Potency [12]

C[C@@]1(F)[C@H](O)[C@@H](CO)O[C@H]1n1ccc(=O)[nH]c1=O
inactive: Potency [15]

CN(C)c1ncnc2ccc(-c3cccc(NS(C)(=O)=O)c3)cc12
active: Potency [9] 11.2 µM | Potency [10] 12.6 µM | Potency [11] 12.6 µM
inactive: activity change, negative = inhibition [2] -26.5% | outcome [5] | Potency [6] > 46 µM | Potency [7] > 46 µM | Potency [8] | Potency [13] | Potency [12]
